High-throughput results from PubChem BioAssay.
DRD3 antagonist = antagonists of human D3 dopamine receptor; P35462; D3R cells, DiscoveRx beta-arrestin luminescence, antagonist mode; hits give low values; 360,000 compounds, 2.5% hits; max response, negative = inhibition, %; in the data active = max response below about -50%; inconclusive = no clear call, values can overlap the other calls; note: % is set by controls: 0 for no effect and ±100 for the full control effect
Target sequence (P35462 whole entry, looked up): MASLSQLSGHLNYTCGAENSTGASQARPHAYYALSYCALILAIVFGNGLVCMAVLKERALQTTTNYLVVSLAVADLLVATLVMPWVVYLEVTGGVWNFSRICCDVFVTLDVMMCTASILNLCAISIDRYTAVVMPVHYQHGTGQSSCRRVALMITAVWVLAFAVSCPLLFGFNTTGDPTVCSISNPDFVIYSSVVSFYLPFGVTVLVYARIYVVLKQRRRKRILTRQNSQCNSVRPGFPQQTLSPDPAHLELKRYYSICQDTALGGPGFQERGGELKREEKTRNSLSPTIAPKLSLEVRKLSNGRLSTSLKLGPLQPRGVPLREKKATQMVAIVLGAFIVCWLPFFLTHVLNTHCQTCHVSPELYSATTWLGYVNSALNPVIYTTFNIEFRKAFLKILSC
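Cells expressing the human receptor were seeded at 1500 cells/well, incubated overnight at 37 degrees C in 5% CO2, then exposed to library compounds with dopamine controls for 90 minutes at 37 degrees C before luminescent detection.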
MCF10A rerep = inducers of DNA re-replication in MCF 10A breast cells; MCF 10A DNA re-replication, Hoechst nuclear intensity, 48 h; Potency, µM (top dose mostly 46.1 µM), for inactives: at the top dose activity, positive = re-replication, usual class: activators; AID 624296; 350,000 compounds, 2.9% hits; note: potency is the fitted concentration of half-maximal effect; % of control where 0% means no effect; nearly all actives have a fitted effect of over 50% in size
KB-V1 cytotox = KB-V1 MDR subline cytotoxicity; Potency, µM (highest dose often 46.1 µM), usual class: cytotoxic; 400,000 compounds, 3.4% hits; KB-V1 MDR cells viability, CellTiter-Glo, 72 h; note: potency is the fitted concentration of half-maximal effect; % is set by controls: 0 for no effect and ±100 for the full control effect; nearly all actives have a fitted effect of over 60% in size
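Drug-selected KB-V1 cells, grown in DMEM lacking phenol red with 10% FBS, receive compound titrations; after three days at 37 degrees C, surviving cell ATP is quantified by CellTiter-Glo luminescence and responses normalized and curve-fitted.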
SW480 rerep = inducers of DNA re-replication in SW480 colon cancer cells | SW480 DNA re-replication, Hoechst DNA content imaging, 48 h | Potency, µM (titrated, usually from 46.1 µM), for inactives: at the top dose re-replication activation, hits mostly activators | 340,000 compounds, 1.8% hits; note: potency is the fitted concentration of half-maximal effect; % of control where 0% means no effect; nearly all actives have a fitted effect of over 55% in size
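Treated cells incubate 48 hr (37 C, 5% CO2), are stained 40 min with Hoechst, and nuclear fluorescence is enumerated; a rise in nuclei with high DNA signal marks re-replication.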
KB-3-1 cytotox = kills parental KB-3-1 adenocarcinoma cells. 400,000 compounds, 1.4% hits. KB-3-1 viability, CellTiter-Glo ATP luminescence, 72 h. AID 1347075. Potency, µM (highest dose often 46.1 µM), hits mostly cytotoxic; note: potency is the fitted concentration of half-maximal effect; % is set by controls: 0 for no effect and ±100 for the full control effect; nearly all actives have a fitted effect of over 60% in size
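Cytotoxicity in the drug-sensitive parental line KB-3-1 was scored as loss of CellTiter-Glo luminescence following 72 h incubation with compound. Values come from curve fitting of normalized concentration-response data.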
DRD3 agonist = agonists of human D3 dopamine receptor. D3R DiscoveRx beta-arrestin cells, luminescence, 90 min. max activation, %. 410,000 compounds, 0.58% hits. AID 652048; in the data active = max activation above about 30%; note: 0% is about no effect
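Agonist-mode cell screen: cells plated at 1500/well and incubated overnight at 37 °C, then exposed to library compounds for 90 min at 37 °C. Detection reagent was added for 30–60 min at room temperature, and luminescence was read.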
Starred values were filed as active, the others as inactive. Rows were chosen to be rich in hits. Some 8.9% of all compounds tested hit in one or more screens of this group. Unless noted, calls come from the whole dose curve; as a rule, active = well fitted curve in the direction sought with a large enough effect; inconclusive = small, poorly fitted or top-dose-only effect, or another doubt; inactive = no such curve, though single readings can be large; an effect the other way counts as inactive or inconclusive.

`Oc1c(Br)cc(Br)cc1C=Nc1ccc2c(c1)OCO2` gave DRD3 antagonist -127.8*, MCF10A rerep inconclusive, KB-V1 cytotox inactive, SW480 rerep 8.5%, KB-3-1 cytotox inactive and DRD3 agonist 2.1.
For Cc1c(C(C)NC(=O)c2cc(COc3cccc4cnccc34)on2)cnn1C (configuration not stated) the results were DRD3 antagonist 7.3, MCF10A rerep 2.6%, KB-V1 cytotox inconclusive, SW480 rerep -15.2%, KB-3-1 cytotox 20.6µM* and DRD3 agonist 1.2.
Screening Oc1cc(NCc2ccc(F)cc2)cc2cccnc12 returned MCF10A rerep inconclusive, KB-V1 cytotox inactive, SW480 rerep inconclusive and KB-3-1 cytotox 6.51µM*.
Screening COc1cccc(NC(=O)c2oc3ccc(S(=O)(=O)N(C)C4CCCCC4)cc3c2C)c1 returned DRD3 agonist 10.1.
CCOC(=O)C1=C(C)n2c(s/c(=C/c3cccc([N+](=O)[O-])c3)c2=O)=NC1c1ccc(O)c(OC)c1 (configuration not stated) was read as DRD3 antagonist -27.3, MCF10A rerep 16.4µM*, KB-V1 cytotox 18.4µM*, SW480 rerep inconclusive, KB-3-1 cytotox inconclusive and DRD3 agonist -55.7.
For Cc1cc(/C=C2/NC(=O)NC2=O)c(C)n1-c1ccncc1 the results were DRD3 antagonist 2.2, MCF10A rerep 0.0%, KB-V1 cytotox inconclusive, SW480 rerep -12.4%, KB-3-1 cytotox inactive and DRD3 agonist 8.3.
COc1ccc(C(NC(=O)C2CCN(CCOc3ccc(Cl)cc3Cl)CC2)c2ccccc2C)cn1 (configuration not stated) was read as DRD3 antagonist -77.2*, KB-V1 cytotox inconclusive, KB-3-1 cytotox inconclusive and DRD3 agonist -10.9.
Screening N#Cc1cc2c(=O)n3ccccc3nc2n(-c2ccccc2Cl)c1=O returned DRD3 antagonist 3.5, MCF10A rerep 4.11µM*, KB-V1 cytotox inactive, SW480 rerep 4.61µM*, KB-3-1 cytotox inconclusive and DRD3 agonist -0.9.
For Fc1ccc(-n2cc(-c3ccccc3)[n+]3c2SCC3)cc1 the results were DRD3 antagonist 13.9, MCF10A rerep 15.0%, KB-V1 cytotox inactive, SW480 rerep inconclusive, KB-3-1 cytotox inconclusive and DRD3 agonist 1.2.
CCOc1ccc(NC(=O)CSc2nc(=O)n(Cc3cccnc3)c3c2CCC3)cc1 was read as DRD3 antagonist 3.0, MCF10A rerep 3.2%, KB-V1 cytotox inactive, SW480 rerep -5.4%, KB-3-1 cytotox inactive and DRD3 agonist -4.6.
`CCOc1ccc(CN2CCc3nc(Nc4ccc5c(c4)OCCO5)ncc3C2)cc1` gave KB-V1 cytotox inactive, KB-3-1 cytotox inactive and DRD3 agonist -3.4.
For CC1=Nc2cc(C(=O)NC3CCC(C)CC3)ccc2Sc2c(C)ccc(C)c21 (configuration not stated) the results were KB-V1 cytotox 0.259µM*, KB-3-1 cytotox 0.517µM* and DRD3 agonist -16.6.
For CCOC(=O)[C@]12CCCC=C1N(CCC1=CCCCC1)C(=O)[C@H](CC(=O)NCC1CCCCC1)C2 the results were DRD3 antagonist -27.1, KB-V1 cytotox 14.6µM*, KB-3-1 cytotox 16.4µM* and DRD3 agonist -4.3.
For Cn1ncc2c(Nc3ccc(Br)cc3)nc(Nc3ccc(Br)cc3)nc21 the results were DRD3 antagonist 20.0, MCF10A rerep inconclusive, KB-V1 cytotox inactive, SW480 rerep 8.3%, KB-3-1 cytotox inactive and DRD3 agonist 9.0.
COc1ccc(O)c(C(=O)CC(=O)c2ccccc2C)c1 was read as DRD3 antagonist 14.4, MCF10A rerep inconclusive, KB-V1 cytotox inconclusive, SW480 rerep 20.6µM*, KB-3-1 cytotox inconclusive and DRD3 agonist -9.0.
`COCCCNC(=O)CSc1nc2cc3c(cc2c(=O)n1CCCCCC(=O)NCCc1ccc(OC)c(OC)c1)OCO3` gave DRD3 agonist 2.4.
Screening CCOC(=O)C1CCN(Cc2ccc(F)c(F)c2)CC1 returned DRD3 antagonist inconclusive, MCF10A rerep -0.2%, KB-V1 cytotox inactive, SW480 rerep -0.5%, KB-3-1 cytotox inactive and DRD3 agonist -29.5.
`Cc1cccc(OCC(=O)NCc2ccccc2)c1` gave DRD3 antagonist 11.0, MCF10A rerep -1.7%, KB-V1 cytotox inactive, SW480 rerep 4.5%, KB-3-1 cytotox inactive and DRD3 agonist 9.8.
`Cc1ccc2[nH]c(CSc3nnc(NC(=O)COc4ccccc4)s3)cc(=O)c2c1` gave KB-V1 cytotox inactive, KB-3-1 cytotox inactive and DRD3 agonist -2.1.
Cc1c(O)ccc(C(=O)CN2CCN(Cc3ccc4c(c3)OCO4)CC2)c1O was read as DRD3 antagonist -14.5, MCF10A rerep 3.2%, KB-V1 cytotox 23.1µM*, SW480 rerep -59.6%, KB-3-1 cytotox inactive and DRD3 agonist -8.6.
Screening O=C(NCCc1ccccc1)c1ccc2c(c1)CCN2S(=O)(=O)c1ccc(Cl)cc1 returned KB-V1 cytotox inactive, KB-3-1 cytotox inactive and DRD3 agonist -4.9.
Screening CN(C)S(=O)(=O)c1ccc(N2C(=O)CC2(/C=C/c2ccccc2)C(=O)NC2CCCC2)cc1 (configuration not stated) returned DRD3 antagonist -23.5, MCF10A rerep -69.0%, KB-V1 cytotox 5.17µM*, SW480 rerep -0.6%, KB-3-1 cytotox inactive and DRD3 agonist -4.5.
`CCCCn1nnnc1C(c1cccc2ccccc12)N1CCN(C/C=C/c2ccccc2)CC1` (configuration not stated) gave DRD3 antagonist -107.4*, KB-V1 cytotox inconclusive, KB-3-1 cytotox inconclusive and DRD3 agonist -13.3.
`Cc1ccc(C(=O)N2CCN(CCc3ccncc3)CC2)cc1` gave DRD3 agonist -43.5.
For O=C(N/N=C\C=C\c1ccc([N+](=O)[O-])o1)c1cccs1 the results were DRD3 antagonist -25.0, MCF10A rerep 8.2µM*, KB-V1 cytotox inactive, SW480 rerep 11.6µM*, KB-3-1 cytotox inactive and DRD3 agonist -5.5.
For CN(C)CCOc1cc(Cl)cc(Cl)c1 the results were DRD3 antagonist -63.6*, MCF10A rerep -8.6%, KB-V1 cytotox inactive, SW480 rerep 0.3%, KB-3-1 cytotox inactive and DRD3 agonist -12.0.
